Only a selection was taken, and hits are over-represented in it overall.
ALOX12 inh: ALOX12 (human) lipoxygenase inhibition | P18054 | purified 12hLO, xylenol orange hydroperoxide absorbance | Potency, µM (titrated, usually from 108 µM), actives largely listed as inhibitors | actives 1.1% (n = 580,000) | AID 1671190
Target sequence (P18054 whole entry, looked up): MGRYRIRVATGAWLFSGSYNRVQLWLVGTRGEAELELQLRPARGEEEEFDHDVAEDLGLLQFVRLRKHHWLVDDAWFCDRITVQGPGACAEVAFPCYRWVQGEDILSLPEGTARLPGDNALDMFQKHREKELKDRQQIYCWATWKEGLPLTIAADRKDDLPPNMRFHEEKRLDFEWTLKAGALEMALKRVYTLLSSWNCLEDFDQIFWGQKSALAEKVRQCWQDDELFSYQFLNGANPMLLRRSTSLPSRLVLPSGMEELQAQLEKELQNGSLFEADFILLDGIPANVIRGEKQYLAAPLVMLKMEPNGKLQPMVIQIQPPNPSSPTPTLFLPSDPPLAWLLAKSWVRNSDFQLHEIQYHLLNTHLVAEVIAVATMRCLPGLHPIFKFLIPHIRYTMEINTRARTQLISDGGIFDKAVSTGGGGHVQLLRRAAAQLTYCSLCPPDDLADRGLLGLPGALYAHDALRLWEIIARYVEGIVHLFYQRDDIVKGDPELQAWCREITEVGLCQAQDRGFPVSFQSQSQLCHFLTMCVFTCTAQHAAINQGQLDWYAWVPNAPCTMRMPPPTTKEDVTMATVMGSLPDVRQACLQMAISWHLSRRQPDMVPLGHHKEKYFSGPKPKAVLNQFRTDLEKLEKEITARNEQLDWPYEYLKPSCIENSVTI
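Purified human 12hLO at 150 nM in 25 mM Hepes, 0.01% Triton X-100, pH 7.0, preincubated 15 min at room temperature with compound. Reaction started with 40 uM arachidonic acid, 30 min at room temperature. Hydroperoxide measured by Fe-xylenol orange, 573/405 nm absorbance ratio.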
HT1080-NT tox: kills 2HG-producing HT-1080-NT fibrosarcoma cells | AID 686970 | HT-1080-NT fibrosarcoma viability, CellTiter-Glo ATP luminescence, 48 h | actives 1.6% (n = 360,000) | Potency, µM (series often up to 46.1 µM), hits mostly cytotoxic;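 also: NT is the 2HG producing partner of a matched IDH1 knockdown line; nearly all actives have a fitted effect of over 55% in size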
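Compounds were tested in concentration-response format on HT-1080-NT cells for 48 hours at 37 degrees C. Cell viability came from CellTiter-Glo luminescence; curves were classified by r2, response magnitude and activity.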
IL-1B inflam inh: inhibitors of inflammasome signaling (IL-1 beta secretion) | THP-1 LPS/ATP IL-1B secretion, AlphaLISA, 16 h; hits give low values | activity change, % at 57.5 µM | actives 4.7% (n = 360,000) | AID 743279; in the data active = activity change below about -50%; inconclusive = mostly about -30% to -49%
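Secreted IL-1B measured by AlphaLISA bead assay after 16 h compound exposure of THP-1 cells; compounds (final up to 57.5 uM) added 1 h before LPS (250 ng/mL) and ATP (1.25 mM) stimulation; lower signal means less secretion.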
DT40 TDP1 no CPT: qHTS for Inhibitors of human tyrosyl-DNA phosphodiesterase 1 (TDP1): qHTS in cells in absence of CPT | DT40 Tdp1-/- hTDP1 cells, no CPT, ATP luminescence, 48 h | Potency, µM (top dose mostly 46.2 µM), usual class: inhibitors | actives 15% (n = 420,000); also: nearly all actives have a fitted effect of over 55% in size
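Growth of hTDP1-complemented DT40 Tdp1-knockout cells is measured by ATP luminescence after at least 48 hr compound exposure at 37 °C, with DMSO substituting for the 20 nM CPT used in the parallel screen.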
HT1080 IDH1KD tx: kills HT-1080 cells with IDH1 knockdown; HT-1080 IDH1 knockdown viability, ATP luminescence, 48 h; Potency, µM (series often up to 46.1 µM), actives largely listed as cytotoxic; actives 2% (n = 360,000); AID 686971
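% activity derives from luminescence (CellTiter-Glo), normalised to DMSO and no-cell wells. HT-1080-IDH1KD cells, 750/well, had 48 h compound exposure at 37 °C.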
TDP1 cell CPT: DT40-hTDP1 cell growth loss with CPT | chicken DT40 Tdp1-/-;hTDP1 cells + 20 nM CPT, ATP luminescence, 48 h | Potency, µM (titrated, usually from 46.2 µM), hits mostly inhibitors | actives 12% (n = 420,000); also: nearly all actives have a fitted effect of over 55% in size
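Chicken DT40 Tdp1-/- cells complemented with human TDP1, 400 cells/well, exposed to compounds plus 20 nM camptothecin for at least 48 h at 37 C; viability read as ATP content by CellTiter-Glo luminescence.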
Numbers stand for hits; i = inactive; ? = inconclusive; nt = no result shown. Unless noted, calls follow the shape of the dose curve; as a rule, active = well fitted curve in the direction sought with a large enough effect; inconclusive = small, poorly fitted or top-dose-only effect, or another doubt; inactive = no such curve, though single readings can be large; an effect the other way counts as inactive or inconclusive.

SMILES	ALOX12 inh	HT1080-NT tox	IL-1B inflam inh	DT40 TDP1 no CPT	HT1080 IDH1KD tx	TDP1 cell CPT
NS(=O)(=O)c1ccc(CCNC(=O)c2ccc(Cl)nc2)cc1	nt	i	i	i	i	i
COc1ccc(C(=O)NCc2nnc3ccc(-c4ccc(F)cc4)nn23)cc1OC	i	nt	nt	nt	nt	nt
COc1cc(NCCCn2ccc(NC(=O)OCc3ccccc3)nc2=O)cc(OC)c1OC	i	i	i	i	i	i
CCCc1ccc2oc(C(=O)NCCc3cnn(C)c3)c(C)c2c1	?	i	i	16µM	i	16µM
COc1cc(Nc2nc3c(S(=O)(=O)c4cccc(Cl)c4)nnn3c3ccsc23)cc(OC)c1	i	nt	nt	7.31µM	nt	9.2µM
CCc1ccc2nc(N(CCCN(C)C)C(=O)c3ccc(S(=O)(=O)N(C)C4CCCCC4)cc3)sc2c1	i	?	-61	?	23µM	16µM
COc1ccccc1-c1cccc([C@@H]2C[C@H]3[C@H](CON3C)CN2Cc2cc(Cl)cc(Cl)c2)c1	i	i	i	?	i	?
COC(=O)COc1cccc2c(=O)n(CC(=O)Nc3ccc4c(c3)OCCO4)ccc12	i	i	-50	i	?	i
C[C@@H]1COc2cc(N3CCC[C@@H]3CO)ccc2S(=O)(=O)N1	i	i	i	i	i	i
CC(C)(C)CC(=O)OCC(=O)[C@@]12OC(C)(C)O[C@@H]1C[C@H]1[C@@H]3CCC4=CC(=O)C=C[C@]4(C)[C@@]3(F)[C@@H](O)C[C@@]12C	nt	nt	nt	i	nt	i
O=C(CCCCCCCC(=O)Nc1ccc(C(=O)c2ccccc2)cc1)Nc1ccc(C(=O)c2ccccc2)cc1	40µM	nt	nt	nt	nt	nt
CCc1ccc(NS(=O)(=O)c2ccc3[nH]cc(C(=O)N(C)Cc4ccco4)c(=O)c3c2)cc1	?	i	i	15µM	i	?
CC(C)c1ccc(NC(=O)CSc2ncc3c(n2)-c2cc(Cl)ccc2N(C)S3(=O)=O)cc1	i	nt	nt	nt	nt	nt
Cc1cccc(Cn2c(SCc3ccc(C(=O)NCCc4ccccc4)cc3)nc3ccncc32)c1	i	nt	nt	13µM	nt	?
CNC(=O)N1C[C@@H](CN(C)C)[C@H](NC(=O)c2ccco2)C1	i	nt	nt	nt	nt	nt
CC(=O)Nc1ccc(N2C(=O)C(=O)/C(=C(/O)c3ccccc3)C2c2ccccc2F)cc1 (configuration not stated)	i	nt	nt	nt	nt	nt
COCCC1(C(=O)O)CCCN(C(=O)CN(C)Cc2ccncc2)C1 (configuration not stated)	i	nt	nt	nt	nt	nt
c1ccc(Cn2c(CN3CCCC3)nc3ccccc32)cc1	i	i	i	16µM	i	?
CC(C)(C)NC(=O)NC(=O)COC(=O)Cc1c(Cl)cccc1Cl	i	i	-54	i	i	i
CC[C@@]1(C(=O)OC)N[C@H](CN(C)C(=O)c2ccc(C)cc2)[C@@H]2C(=O)N(Cc3ccccc3)C(=O)[C@@H]21	i	i	i	i	i	i
O=c1cc(-c2ccccc2)[nH]c2ccccc12	i	?	i	0.92µM	2.31µM	0.517µM
O=C(O)c1ccccc1-c1csc(-c2ccccc2)n1	i	i	i	i	?	i
CNC(=O)[C@@H]1C[C@@H](n2cc(CNC(=O)Cc3ccccc3)nn2)CN1	i	nt	nt	nt	nt	nt
CC(=O)CC1(O)C(=O)Nc2ccccc21 (configuration not stated)	i	i	i	i	i	i
O=C(NC12CC3CC(CC(C3)C1)C2)c1ccc([N+](=O)[O-])o1	i	?	-63	23µM	?	23µM
SMILES	ALOX12 inh	HT1080-NT tox	IL-1B inflam inh	DT40 TDP1 no CPT	HT1080 IDH1KD tx	TDP1 cell CPT
CCO[C@@H]1OC(C(=O)N2CCN(C)CC2)=C[C@H](c2ccc(C(F)(F)F)cc2)[C@H]1CCCO	i	i	i	i	i	i
CC(C)C(=O)Nc1cccc(-c2cn3ccccc3n2)c1	i	i	i	i	i	i
COc1cccc(CC(=O)N2C[C@@H](Oc3cccnc3)C[C@H]2C(N)=O)c1	i	nt	nt	nt	nt	nt
COc1ccc2nc(SCC(=O)Nc3nc(C)c(C)s3)[nH]c2c1	i	nt	nt	nt	nt	nt
CCC1C/C(=C\c2cccnc2)C(=O)/C(=C/c2cccnc2)C1 (configuration not stated)	i	?	?	4.6µM	?	3.3µM
COc1ccc(C(=O)Nc2ccc3oc(-c4ccncc4)nc3c2)cc1Br	i	nt	nt	nt	nt	nt
CN(C)Cc1csc(NC(=O)Nc2ccccc2Oc2ccccc2)n1	?	16µM	-104	?	?	?
N#CC1=C(Nc2ccccc2)SC=C(c2ccccc2)N=C1N1CCOCC1	i	i	i	29µM	i	5.8µM
CCc1c(C)sc2c1CCN(Cc1ccccc1C#N)C2c1ccccc1 (configuration not stated)	i	nt	nt	?	nt	9.2µM
O=C(Nc1ccc2c(c1)N(Cc1ccccc1)C(=O)c1ccccc1S2)NC1CC1	i	i	i	i	i	i
Cc1cccc(NS(=O)(=O)c2ccc(C)c(C(=O)NCC(c3ccco3)N3CCCCC3)c2)c1 (configuration not stated)	i	i	i	18µM	i	21µM
Cn1cccc1C(=O)N1CCc2nn(Cc3ccccc3)c(=O)n2CC1	i	nt	nt	nt	nt	nt
C/C=C/c1ccc(OCC(=O)Nc2ccc(OC)c(OC)c2)c(OC)c1	i	i	i	23.1µM	i	16.4µM
CCOc1ccc(C(=O)N2CC(C(=O)NC3CCCCC3)C3(CCOCC3)C2)cc1 (configuration not stated)	i	nt	nt	nt	nt	nt
COc1ccc(CCNC(=O)COC(=O)COc2c(C)cc(C)cc2C)cc1OC	i	i	i	i	i	i
Cc1nc2nc(NC(=O)c3ccc(Cl)cc3)[nH]n2c(=O)c1Cc1ccccc1	i	nt	nt	i	nt	i
Cc1ccc(-c2nnc(N3CCN(C(=O)CSc4ncn[nH]4)CC3)c3ccccc23)cc1	i	i	?	?	?	16µM
O=C(Nc1ccccc1)c1sc2cc(C(F)(F)F)cnc2c1-c1cccs1	?	i	i	12µM	i	13µM
CCCCn1nnnc1C(c1cccs1)N1CCN(C/C=C/c2ccccc2)CC1 (configuration not stated)	?	?	i	23µM	?	21µM
Cc1ccccc1-c1cc(-c2ccccc2O)n[nH]1	?	?	i	23µM	?	21µM
CC(C)(C)C(=O)N1N=C(c2ccsc2)CC1c1ccc2nccnc2c1 (configuration not stated)	i	nt	nt	nt	nt	nt
COc1cccc(CNC(=O)Nc2ccc3c(c2)N(C)C(=O)c2ccccc2S3)c1	i	nt	nt	?	nt	23µM
COc1ccc([C@H]2/C=C\CN(C(=O)c3ccccc3)[C@@H](C)C(=O)N2Cc2ccc(F)cc2)cc1	i	i	i	23µM	i	?
CCOc1ccc(C2=C/C(=C/c3cccnc3)C(=O)O2)cc1	i	i	i	?	i	?

Screening results from PubChem.
